JMJD2A Tudor inh: blocks the human JMJD2A Tudor domain | O75164 | AlphaScreen JMJD2A-Tudor / H3K4me3 peptide binding | Potency, µM (titrated, usually from 114 µM), actives largely listed as inhibitors | 4.4% of 390,000 active | AID 504339; further: nearly all actives have a fitted effect of over 50% in size
BAZ2B block: blocks human BAZ2B | Q9UIF8 | 4.4% of 360,000 active | AID 504333 | Potency, µM (doses to about 114 µM), most hits filed as inhibitors | AlphaScreen BAZ2B-H3K14Ac peptide displacement; further: nearly all actives have a fitted effect of over 60% in size
Target sequence (Q9UIF8 whole entry, looked up): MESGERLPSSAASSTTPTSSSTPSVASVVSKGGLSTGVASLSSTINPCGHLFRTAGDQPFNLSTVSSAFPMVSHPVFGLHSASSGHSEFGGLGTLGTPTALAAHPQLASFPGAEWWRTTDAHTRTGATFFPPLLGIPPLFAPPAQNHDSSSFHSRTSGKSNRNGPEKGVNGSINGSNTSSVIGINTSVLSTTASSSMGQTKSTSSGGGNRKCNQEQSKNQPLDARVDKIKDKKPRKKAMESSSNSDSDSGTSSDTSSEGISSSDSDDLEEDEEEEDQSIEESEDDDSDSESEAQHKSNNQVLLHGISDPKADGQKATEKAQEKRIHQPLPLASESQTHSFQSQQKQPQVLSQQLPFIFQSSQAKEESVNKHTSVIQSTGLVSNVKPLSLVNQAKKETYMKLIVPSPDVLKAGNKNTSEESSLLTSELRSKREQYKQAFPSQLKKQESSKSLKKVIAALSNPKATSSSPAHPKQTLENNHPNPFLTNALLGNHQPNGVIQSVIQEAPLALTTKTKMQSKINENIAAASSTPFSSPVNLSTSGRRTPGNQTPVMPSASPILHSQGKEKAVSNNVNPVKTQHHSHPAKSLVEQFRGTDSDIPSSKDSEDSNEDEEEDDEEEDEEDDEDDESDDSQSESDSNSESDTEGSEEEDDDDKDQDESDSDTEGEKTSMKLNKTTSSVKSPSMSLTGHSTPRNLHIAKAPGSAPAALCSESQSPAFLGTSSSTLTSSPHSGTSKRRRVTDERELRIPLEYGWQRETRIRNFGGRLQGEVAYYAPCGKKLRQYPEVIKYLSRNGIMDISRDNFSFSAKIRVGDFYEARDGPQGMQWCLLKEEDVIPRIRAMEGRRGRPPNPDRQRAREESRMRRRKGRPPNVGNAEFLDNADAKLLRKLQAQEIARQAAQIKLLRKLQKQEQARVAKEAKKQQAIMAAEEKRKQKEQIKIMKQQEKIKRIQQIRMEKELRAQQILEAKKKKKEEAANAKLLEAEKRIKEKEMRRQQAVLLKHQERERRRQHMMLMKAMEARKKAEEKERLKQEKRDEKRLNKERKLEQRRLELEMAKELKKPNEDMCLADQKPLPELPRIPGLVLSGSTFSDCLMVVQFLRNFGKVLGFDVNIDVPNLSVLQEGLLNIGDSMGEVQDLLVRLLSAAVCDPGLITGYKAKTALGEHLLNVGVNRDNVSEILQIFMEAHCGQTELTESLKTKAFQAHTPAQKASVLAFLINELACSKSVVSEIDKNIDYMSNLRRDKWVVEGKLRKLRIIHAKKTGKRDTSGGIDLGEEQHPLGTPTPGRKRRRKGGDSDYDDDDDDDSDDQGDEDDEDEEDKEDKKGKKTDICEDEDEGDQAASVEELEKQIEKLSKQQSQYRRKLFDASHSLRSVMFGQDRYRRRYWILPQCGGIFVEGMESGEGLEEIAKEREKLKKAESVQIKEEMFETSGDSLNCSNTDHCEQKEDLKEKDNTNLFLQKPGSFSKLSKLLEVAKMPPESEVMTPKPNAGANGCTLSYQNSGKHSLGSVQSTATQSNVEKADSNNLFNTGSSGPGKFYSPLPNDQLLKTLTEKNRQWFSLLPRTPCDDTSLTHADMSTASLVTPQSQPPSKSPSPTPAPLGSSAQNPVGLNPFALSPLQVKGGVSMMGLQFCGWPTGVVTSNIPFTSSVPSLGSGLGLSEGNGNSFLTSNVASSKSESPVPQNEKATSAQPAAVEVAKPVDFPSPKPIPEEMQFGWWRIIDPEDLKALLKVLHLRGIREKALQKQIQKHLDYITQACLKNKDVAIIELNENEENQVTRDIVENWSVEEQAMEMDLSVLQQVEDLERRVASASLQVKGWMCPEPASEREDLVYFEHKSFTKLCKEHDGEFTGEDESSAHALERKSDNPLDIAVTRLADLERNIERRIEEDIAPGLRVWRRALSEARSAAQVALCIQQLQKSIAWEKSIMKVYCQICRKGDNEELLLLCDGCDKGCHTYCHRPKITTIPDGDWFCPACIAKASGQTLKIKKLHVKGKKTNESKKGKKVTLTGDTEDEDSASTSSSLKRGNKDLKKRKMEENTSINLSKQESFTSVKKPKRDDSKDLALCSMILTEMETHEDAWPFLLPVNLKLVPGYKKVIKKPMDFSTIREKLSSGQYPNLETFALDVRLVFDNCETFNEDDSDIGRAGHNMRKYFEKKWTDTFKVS
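BAZ2B (50 nM) with biotin-H3(5-23)K14Ac peptide (50 nM) in PBS pH 7.4, 0.01% Tween-20, preformed 30 min, then compound 30 min at room temperature; top concentration 110uM. AlphaScreen streptavidin donor/nickel chelate acceptor beads (10 ug/mL final), 20 min dark, signal read.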
HP1b binding inh: HP1-beta chromodomain-methylated histone interaction inhibition | P83916 | AlphaScreen HP1-beta / biotin-H3K9me3 peptide binding | Potency, µM (highest dose often 114 µM), actives largely listed as inhibitors | 0.56% of 390,000 active; further: nearly all actives have a fitted effect of over 70% in size
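HP1-beta protein (50 nM final) preincubated 30 min at room temperature with biotinylated H3(1-18)K9me3 peptide (50 nM) in PBS pH 7.4, 0.01% Tween-20, then compound added for 30 min. AlphaScreen streptavidin donor/nickel chelate acceptor beads (10 ug/mL final), 30 min dark, luminescence read.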
Sfp inh: blocks B. subtilis Sfp PPTase activity | Q9F4F7 | 3.5% of 310,000 active | AID 1490 | Potency, µM, most hits filed as inhibitors | Biochemical Sfp PPTase activity, qHTS;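 further: the enzyme is Sfp with the accession as filed and its product quenches rhodamine fluorescence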
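Sfp 15 nM + cpd, 15 min RT; start w/ rhodamine-CoA 5 uM, BHQ-2-YbbR 12.5 uM (final); 50 mM Hepes pH 7.6, 10 mM MgCl2, 0.01% NP-40, 0.01% BSA; read 525/598 nm at 0 and 30 min.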
G9a inh: blocks human histone lysine methyltransferase G9a; G9a H3K9 monomethylation, AlphaScreen, 2 h; Potency, µM (doses to about 102 µM), actives largely listed as inhibitors; 8.8% of 350,000 active; further: nearly all actives have a fitted effect of over 75% in size
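Signal arises when biotinylated H3K9 peptide, once monomethylated, bridges streptavidin donor and antibody-captured acceptor beads. Enzyme at 20 nM was preincubated 15 min with test compounds; peptide 500 nM and SAM 20 uM then reacted for 2 h.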
A number is an active result; n = inactive; u = inconclusive; x = not tested or not shown; ! = not active in a repeat; [ ] = remark or other dose. Hits are enriched below; roughly 12% of the tested compounds scored in any of these assays. The call rests on the fitted dose curve; in most records, active means well fitted curve in the direction sought with a large enough effect; inconclusive means small, poorly fitted or top-dose-only effect, or another doubt; inactive means no such curve, though single readings can be large; an effect the other way counts as inactive or inconclusive.

SMILES	JMJD2A Tudor inh	BAZ2B block	HP1b binding inh	Sfp inh	G9a inh
COc1ccc(Nc2c(-c3ccsc3)nc3nc(C)cc(C)n23)cc1	n	u	n	x	n
COc1ccccc1N1CCN(C(=O)Nc2ccc([N+](=O)[O-])cc2)CC1	n	n	n	n	n
CCCC[C@@H]1C[C@H]1C(NC(=O)c1ccccc1)c1ccc(-c2ccccc2)cc1 (some centres undefined)	x	x	x	n	x
CCSc1nnc(NC(=O)CSc2nccn2-c2cccc(C)c2C)s1	25µM	u	u	n	u
CCOC(=O)c1sc(NC(=O)c2ccc(S(=O)(=O)N3CCCCC3)cc2)nc1-c1ccccc1	n	n	n	n	n
Cc1cc2nccc(-c3ccccn3)n2n1	n	n	n	n	n
COc1c(O)ccc(/C=C(\C#N)c2nc3ccccc3[nH]2)c1[N+](=O)[O-]	u	40µM	u	n	7.9µM
c1ccc(-c2onc(-c3ccco3)c2-c2ccc3[nH]ccc3c2)cc1	u	u	n	n	40µM
CCOC(=O)c1cc2c(=O)n3ccccc3nc2n(Cc2ccco2)c1=NC(=O)c1cccc(F)c1	n	n	n	x	n
Cc1ccc(NC(=O)N2CCCC2C(=O)Nc2c(C)cc(C)cc2C)cc1 (centres undefined)	n	n	n	n	n
COc1ccc(OC)c(CCNC(=O)c2nc(-c3ccc(Cl)cc3)n3c2CCCCC3)c1	28µM	16µM	n	x	14µM
COc1ccc(/C=N/n2c(-c3n[nH]c4c3CCC4)n[nH]c2=S)cc1	10µM	n	n	n	1.58µM
Cc1sc(-n2c(C)ccc2C)c(C#N)c1C	n	n	n	63µM	7.9µM
Cc1ccc(S(=O)(=O)NC(CC(N)=O)C(=O)O)cc1 (centres undefined)	u	n	n	n	16µM
CCOc1ccc(C(=O)NCC(=O)NCCCSc2ccccc2)cc1OCC	n	n	n	n	u
COc1cc2c(cc1OC)C(NC(=O)c1ccc(C)cc1)CC2=O (centres undefined)	n	n	n	n	n
COC(=O)[C@H]1C[C@@H]1[C@H](NS(=O)(=O)c1ccccc1)c1ccccc1	n	n	n	71µM!	u
COc1ccc(CCNC(=O)c2cc(S(=O)(=O)N3CCCC(C)C3)cn2C)cc1OC (centres undefined)	n	n	n	x	n
c1ccc(COc2cccc(CN3CCc4ccccc4C3)c2)cc1	56µM	n	n	n	x
COc1ccc(OC)c(NC(=O)C(OC(=O)CNC(=O)c2ccccc2)c2ccccc2)c1 (centres undefined)	n	x	x	x	x
O=C1/C(=C/c2ccc(O)c([N+](=O)[O-])c2)SC(=S)N1Cc1ccccc1	4µM	u	u	n	3.5µM
COC(=O)C1=C(C)OC(N)=C(C#N)C1c1ccccc1F (centres undefined)	n	n	n	n	n
COc1ccc(Cn2cc(S(=O)(=O)c3ccc(C)cc3)c(=O)c3cc(F)ccc32)cc1	n	n	n	x	u
NC(=O)COC(=O)c1ccc(Cl)c(S(=O)(=O)N(Cc2ccccc2)c2ccc(Cl)cc2)c1	u	n	n	n	u
Cc1ccc(-n2c(-c3ccccc3)cc(=O)nc2C)cc1	n	n	n	n	n[12.7 µM]
SMILES	JMJD2A Tudor inh	BAZ2B block	HP1b binding inh	Sfp inh	G9a inh
CCNc1nc(C#N)nc(Nc2ccccc2)n1	n	x	n	x	x
COCC(=O)N/N=C\c1ccccc1OC/C=C/c1ccccc1	n	n	n	n	n
Cc1sc2ccc3sccc3c2[n+]1C	20µM	u	n	2.82µM	3.55µM
CCOc1ccc(C(=O)CC(Sc2ccc(C)cc2)C(=O)O)cc1 (centres undefined)	n	n	n	35µM	n[12.7 µM]
COc1ccc(N2C(=O)C(Cl)=C(NCc3ccccc3)C2=O)cc1	n[11.4 µM]	n	n	n	45µM
O=C(Oc1ccc(Br)cc1C(=S)N1CCOCC1)c1ccc(F)cc1	n	u	n	31.6µM	x
COc1ccc(/C=C2\NC(=S)N(CC3CCCO3)C2=O)c(OC)c1C (centres undefined)	n	u	n	n	50µM
CCOC(=O)c1ccc(N2Cc3ccccc3C2)cc1O	n	n	n	n	u
O=C1C2C3C=CC(C4CC34)C2C(=O)N1/N=C/c1c[nH]c2ccccc12 (centres undefined)	n	n	n	n	50µM
O=S(=O)(NCc1ccc(F)cc1)c1ccc2[nH]c3c(c2c1)CCCCC3	45µM	n	u	x	8.9µM
COc1ccc(NC(=O)CCS(=O)(=O)c2nc(-c3cccs3)cc(C(F)(F)F)n2)cc1OC	n	n	n	x	n
O=C(CC1C(=O)NCCN1Cc1c(F)cccc1Cl)NC1CCCCCC1 (centres undefined)	n	n	n	n	n
CCc1ccc(CN(C)CC(=O)Nc2ccccc2[N+](=O)[O-])cc1	u	u	n	n	79µM
CCCn1c(=S)[nH]c2ccccc2c1=O	n	n	n	n	n
CCCn1c(SCC(=O)NCCc2ccccc2)nnc1-c1cccnc1	n	n	n	n	n
COc1ccccc1CNCC(=O)Nc1ccc(N(C)C)cc1	4µM	50µM	n	n	n[2.33 µM]
Oc1ccc2ccccc2c1N=Nc1ccccn1	35µM	4µM	8.9µM	n	3.2µM
C=CCc1ccc(OCCOCCNCCOC)c(OC)c1	n	n	n	n	n
O=C(O)c1ccc(N/N=C/c2cn(Cc3ccccc3F)c3ccccc23)cc1	56.2µM	39.8µM	n	u	n[12.7 µM]
O=C1/C(=C/c2ccccc2O)SC(=S)N1Cc1cccnc1	n	n	n	50µM	u
C(=N\n1cnnc1)/c1ccc2c(c1)OCO2	n	n	n	n	n
COc1ccc(CN(CC2CCC(C(=O)O)CC2)C(=S)Nc2cc(Cl)ccc2OC)cc1 (centres undefined)	n	n	n	40µM	u
CC1CCCN(S(=O)(=O)c2ccc3c(c2)c(=O)nc2ccccn23)C1 (centres undefined)	n	n	n	n	n
CCCCN(CCCC)CCNC(=O)CSCc1ccc(C)cc1	6.3µM	50µM	n	u	3.5µM
COC(=O)C1=C(C(=O)OC)[C@@H]2Nc3ccccc3[C@@]23C[C@@H](C(=O)OC)N(S(=O)(=O)c2ccc4c(c2)OCCN4C)C3=N1	x	x	x	n	x
SMILES	JMJD2A Tudor inh	BAZ2B block	HP1b binding inh	Sfp inh	G9a inh
Cc1sc(NC(=O)C2CCCCC2C(=O)O)c(C(N)=O)c1-c1ccc(C(C)C)cc1 (centres undefined)	n	n	n	n	n
CCc1ccc(CN2CCN(S(=O)(=O)Cc3ccccc3)CC2)cc1	0.794µM	17.8µM	n	n	u
Cc1n[nH]c(=O)c2c(NC(=O)COC(=O)Cc3ccc(Cl)cc3Cl)oc(C)c12	n	n	n	x	n[0.501 µM]
O=c1[nH]c(-c2ccncc2)nc2ccccc12	u	n	u	14µM	8.9µM
CCCS(=O)(=O)c1ncc(Cl)c(C(=O)Nc2ccc(S(=O)(=O)Nc3ncccn3)cc2)n1	n	n	n	n	17.8µM
O=C(CCN1C(=O)C2CC=C(Cl)CC2C1=O)NCc1ccco1 (centres undefined)	n	n	n	n	n
COc1cc(OC)cc(-c2c(C#Cc3ccsc3)c3cc(-c4ccc(CN5CCOCC5)cc4)ccc3n2C)c1	n	x	n	x	x
O=C(NNS(=O)(=O)c1ccccc1)c1cccc([N+](=O)[O-])c1	13µM	n	n	n	u
CC[C@@H](C)[C@H](NC(=O)OCc1ccccc1)c1nnc([C@@H](NC(=O)OCc2ccccc2)[C@@H](C)CC)o1	n	n	n	n	n

Screening data (PubChem BioAssay)
